This is a sample that favours compounds with a hit; in the whole collection about 17% have one here.
TDP1 cell CPT: growth inhibition of DT40 Tdp1-/-;hTDP1 cells with camptothecin (screen for TDP1 inhibitors) | Potency, µM (top dose mostly 46.2 µM), for the others: at the highest dose activity change, negative = growth inhibition, hits mostly inhibitors | chicken DT40 Tdp1-/-;hTDP1 cells + 20 nM CPT, ATP luminescence, 48 h | 12% of 420,000 active; note: % is set by controls: 0 for no effect and ±100 for the full control effect; nearly all actives have a fitted effect of over 55% in size
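Chicken DT40 Tdp1-/- cells complemented with human TDP1, 400 cells/well, exposed to compounds plus 20 nM camptothecin for at least 48 h at 37 C; viability read as ATP content by CellTiter-Glo luminescence.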
TDP1 inh: blocks human tyrosyl-DNA phosphodiesterase 1; Potency, µM (titrated, usually from 130 µM), for inactives: at the top dose activity change, negative = inhibition, hits mostly inhibitors; Q9NUW8; 0.28% of 350,000 active; AID 485290; recombinant TDP1, AlphaScreen DNA substrate cleavage; note: % is set by controls: 0 for no effect and ±100 for the full control effect; nearly all actives have a fitted effect of over 40% in size
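Tdp1 1 nM final; 15 min RT w/ cpd; substrate 15 nM, 5 min; beads 10 ug/ml, 10 min; AlphaScreen read. Neg ctrl: no enzyme.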
DT40 TDP1 no CPT: qHTS for Inhibitors of human tyrosyl-DNA phosphodiesterase 1 (TDP1): qHTS in cells in absence of CPT; 15% of 420,000 active; Potency, µM (top dose mostly 46.2 µM), for the others: at the top dose activity change, negative = growth inhibition, actives largely listed as inhibitors; DT40 Tdp1-/- hTDP1 cells, no CPT, ATP luminescence, 48 h; note: % is set by controls: 0 for no effect and ±100 for the full control effect; nearly all actives have a fitted effect of over 55% in size
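Growth kinetics read by CellTiter-Glo luminescence after ≥48 hr at 37 °C. Cells: DT40 Tdp1-/- stably carrying human TDP1, 400 per well, compound exposure in the absence of CPT (DMSO vehicle).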
ClpP mod: qHTS Assay for Activators of ClpP; purified B. subtilis ClpP, FRET peptide cleavage, 20 min; Potency, µM (highest dose often 57.5 µM), for the others: top-dose activity change, negative = active; 1.9% of 340,000 active; active = well fitted falling curve with a large enough effect; inconclusive = small, poorly fitted or top-dose-only effect; inactive = no such curve, though single readings can be large or run the other way; note: the source files actives as falling curves though it sought activators and does not explain the sign; nearly all actives have a fitted effect of over 65% in size
Target sequence (P80244 whole entry, looked up): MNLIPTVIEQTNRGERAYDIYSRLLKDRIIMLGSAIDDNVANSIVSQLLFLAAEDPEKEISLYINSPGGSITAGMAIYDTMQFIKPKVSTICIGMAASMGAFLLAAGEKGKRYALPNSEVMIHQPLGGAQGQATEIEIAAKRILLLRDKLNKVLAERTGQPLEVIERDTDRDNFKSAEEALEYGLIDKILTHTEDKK
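Buffer: 100 mM Tris/HCl pH8, 100 mM KCl, 0.05% low protease BSA, 2.5% glycerol, 0.01% Tween-20. ClpP 10 microg/mL final; 20 min RT; delta FRET normalized to ADEP and DMSO controls.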
* hit, by the source's call; ? = inconclusive; · = not tested or not shown; ! = not active in a repeat; [ ] = another dose, or the depositor's remark. Unless noted, calls come from the whole dose curve; as a rule, active = well fitted curve in the direction sought with a large enough effect; inconclusive = small, poorly fitted or top-dose-only effect, or another doubt; inactive = no such curve, though single readings can be large; an effect the other way counts as inactive or inconclusive. Potency is the fitted concentration of half-maximal effect.

SMILES	TDP1 cell CPT	TDP1 inh	DT40 TDP1 no CPT	ClpP mod
O=C1NC(=O)C(=Cc2cccc(OCCOc3ccccc3)c2)C(=O)N1	?	·	?	-5%
CCOC(=O)C(=CNc1ccc(C(O)(C(=O)OCC)C(F)(F)F)cc1C)C(=O)OCC (configuration not stated)	21µM*	-1%	12µM*	-5%
C[C@]12C=CC(=O)C=C1CC[C@@H]1C2=CC[C@]2(C)[C@@H](C(=O)CN3CCN(c4cc(N5CCCC5)nc(N5CCCC5)n4)CC3)CC[C@@H]12	18µM*	·	13µM*	-4%
CC(CC(C#N)(c1ccccc1)c1ccccc1)N1CCOCC1 (configuration not stated)	23µM*	·	?	·
CC(C)(C)n1nnnc1C(CCc1ccccc1)N1CCC(n2c(=O)[nH]c3ccccc32)CC1 (configuration not stated)	13µM*	·	13µM*	-10%
CCOC(=O)[C@]12Cc3ccccc3[C@H]1N(Cc1ccccc1)C(=O)c1cc(F)c(F)cc12	?	·	23µM*	-4%
Cc1nn(Cc2ccccc2)c(Cl)c1C(=O)NC1CCCc2ccccc21 (configuration not stated)	?	-1%	21µM*	-2%
Cc1cccc(CN2CCc3nc(N4CCN(c5ccccn5)CC4)ncc3C2)c1	15µM*	-1%	10µM*	55%
CN(C)CCC=C1c2ccccc2CCc2ccccc21	24µM*!	1%	27µM*!	0%
N#Cc1ccccc1Cn1cc(C(=O)c2ccccc2F)c2ccccc21	?	8%	?	-9%
CCCCCCCCCCCCC/C=C/[C@@H](O)[C@@H](N)COP(=O)([O-])OCC[N+](C)(C)C	·	-2%	·	·
C[C@]12CC[C@H](OS(=O)(=O)O)CC1=CCC1C2CC[C@]2(C)C(=O)CC[C@@H]12 (some centres not stated)	·	4%[56.1 µM]	·	·
COc1ccc(OCC(=O)N2CCN(CCc3ccncc3)CC2)cc1	-6%	3%	-2%	-3%
Cc1cc(OCC(=O)NCc2ccncc2)c2c3c(c(=O)oc2c1)CCCC3	?	8%	?	4%
O=C(NCc1ccc(Cl)cc1)C1CCCN(C(=O)c2cnn(-c3ccc(F)cc3)c2-n2cccc2)C1 (configuration not stated)	8.2µM*	6%	5.8µM*	1%
C[C@H]1CN([C@@H](C)CO)C(=O)c2cc(-c3cccnc3)cnc2O[C@H]1CN(C)Cc1ccc(Oc2ccccc2)cc1	?	·	?	-2%
ClC(Cl)Br	·	2%	·	·
CCS(=O)(=O)Nc1cccc(C(=C2CCCCC2)c2cnc[nH]2)c1	?	11%[56.1 µM]	21µM*	1%
NCC(CC(=O)O)c1ccc(Cl)s1 (configuration not stated)	11%	5%	-1%	·
ClCCN(CCCl)/C(=C\c1ccccc1)c1ccnc2ccccc12	5.6µM*	·	3.5µM*	0%
O=C1C(=O)c2cccc3cccc1c23	0.58µM*	-8%	0.65µM*	-1%
O=Cc1cn(Cc2c(F)cccc2Cl)nc1-c1ccccc1	?	·	?	-1%
CC(C)(C)c1ccc(O)c(N=Cc2c(O)ccc3ccccc23)c1	26µM*	·	16µM*	·
COc1ccccc1NP1(=O)OCC(C)([N+](=O)[O-])CO1 (configuration not stated)	-3%	·	-22%	-3%
COc1ccc(C(=O)C2CCCN(C3CSCCSC3)C2)c(OC)c1 (configuration not stated)	?	4%	23µM*	·
SMILES	TDP1 cell CPT	TDP1 inh	DT40 TDP1 no CPT	ClpP mod
c1ccc2c(CCN3CCCCC3)c[nH]c2c1	-14%	·	0%	?
Cc1ccc(C(=O)Nc2c(C(=O)Nc3ccc(C)c(C)c3)sc3nc(C)cc(C)c23)cc1	?	2%	18µM*	-17%
C=CCN1C(=O)c2ccccc2Sc2ccc(C(=O)N3CCC4(CC3)OCCO4)cc21	?	3%	?	1%
C[C@H](CO)N1C[C@H](C)[C@@H](CN(C)Cc2ccccc2)Oc2c(NC(=O)c3ccncc3)cccc2C1=O	?	6%	23µM*	-2%
COC(=O)C1=C(c2ccc(OC(F)(F)F)cc2)C[C@@H]2CC[C@H]1N2C(=O)NCCCOC(C)C	?	1%	?	5%
Cc1oc(-c2ccccc2Cl)nc1CN1C(=O)CN=C(c2ccccc2)c2cc(Cl)ccc21	?	0%	?	0%
O=C(CN1CCN(S(=O)(=O)c2cc(Br)ccc2Br)CC1)NCc1ccccc1Cl	?	·	?	-3%
C[C@H]1CC[C@@]2(NC1)O[C@@H]1C[C@H]3[C@@H]4CC[C@@H]5C[C@@H](O)CC[C@@]5(C)[C@@H]4CC[C@]3(C)[C@@H]1[C@@H]2C	·	-6%[21 µM]	·	·
Cc1ccccc1[N+](=O)[O-]	-4%	1%	10%	1%
CCOC(=O)[C@]12Cc3cc(Cl)ccc3[C@H]1N(C)C(=O)c1cc(OC)ccc12	23µM*	·	16µM*	-8%
NP(=O)(OCCCc1ccccc1)Oc1ccccc1 (configuration not stated)	-18%	·	-20%	2%
NC(CO)Cc1ccccc1 (configuration not stated)	-7%	4%	-21%	·
O=C(COc1ccccc1F)N1CCN(Cc2cc(=O)n3nc(-c4ccccc4Cl)sc3n2)CC1	?	3%	15µM*	-5%
C#CC[N+]1(C)[C@@H]2CC[C@H]1CC(OC(=O)C(CO)c1ccccc1)C2 (some centres not stated)	14%	·	-5%	0%
O=C1C(c2ccccc2)=C(N2CC2)c2ccccc21	?	11%	?	-2%
CN1C(=O)N(C)C(=O)C2(Cc3cc(N)ccc3N3CCN(c4ccccc4F)CC32)C1=O (configuration not stated)	·	-6%	·	·
Cc1[nH]ccc2c1[nH]c1cc(=O)ccc12	8.2µM*	9%[56.1 µM]	13µM*	·
CCc1ccc(C(=O)NN(C(=O)c2cc(C)cc(C)c2)C(C)(C)C)cc1	·	7%	·	·
CCCCCn1c(=O)c(C(=O)NCc2ccco2)c(O)c2ccccc21	?	-5%	16µM*	·
Fc1ccc(-c2nc3c(-c4ccc(F)cc4)cnn3cc2CCN2CCOCC2)cc1	-18%	-3%	?	-1%
O=C(Cc1ccccc1)c1ccccn1	?	·	?	-3%
Cc1cc(Cl)ccc1O	·	5%	·	·
O=c1c2ccccc2nc(-c2ccccc2)n1-c1ccncc1	?	2%	-6%	-3%
CC1=CC[C@@H]2[C@@H](C1)c1c(O)cc(CC#CCCCNS(C)(=O)=O)cc1OC2(C)C	·	6%	·	·
CCOC(=O)N1CCN(c2ccc(Cl)c(Cl)c2)CC1	?	0%	13µM*	-1%
CCN(C[C@H]1N[C@@](C)(C(=O)OC)[C@H]2C(=O)N(Cc3ccccc3)C(=O)[C@@H]12)S(=O)(=O)c1ccc(C(C)(C)C)cc1	21µM*	3%	23µM*	1%
